Growth inhibition data for 22 compounds are collected here from PubChem BioAssay (NCI).

About 79,000 compounds went through this panel and 15% of them were active in at least one assay; those are over-represented in the sample as a whole. Activity calls are given as the source filed them. Cut-off read from the data, not from the text of the source: active = growth inhibition above about 70%; inactive = the rest.

This assay can be described thus: NCI Yeast Anticancer Drug Screen. Data for the mlh1 rad18 strain (AID 175). Particulars: S. cerevisiae mlh1 rad18 strain growth inhibition; at 50.0 µM; stronger effect = higher value. In outline: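 Growth inhibition of the yeast strain was measured after compound exposure and expressed relative to vehicle-treated controls. The strain carries defined defects in DNA damage repair.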
On to `COc1ccc(-c2cc(=O)c3c(ccc4ccccc43)o2)cc1`, for which the growth inhibition is 7% (inactive).

Consider `COc1cc(/C=C2/SC(=S)NC2=O)cc(OC)c1OC`, for which the growth inhibition was 19.4% (inactive).

As for `O=c1c(=O)n(CCO)n(CCO)c(=O)n1CCO`, the growth inhibition is -18.1% (inactive).

For `COc1cc(-c2cc(=O)c3ccc(O)cc3o2)cc(OC)c1OC`, the growth inhibition is 2.2% (inactive).

As to `O=C(O)C1(c2ccc(Cl)cc2)CCCC1`, the growth inhibition is 60.6% (inactive).

As to `COc1ccc2ccccc2c1/C=N/N1CCCCC1`, the growth inhibition is 1.05% (inactive).

Consider `Cc1ccc(-c2nc3cc(Cl)ccc3c(=O)o2)cc1`, for which the growth inhibition was 6.3% (inactive).

As for `ClCCCC1(CCCCl)OCCO1`, the growth inhibition is -2.2% (inactive).

Take `CCOC(=O)/C=C(\C)Nc1ccc(F)cc1`: the growth inhibition is 14.2% (inactive).

Turning to `CCCCCCCCCCCCCCCC(C)(C)O`, the growth inhibition was 5.1% (inactive).

As to `CCOC(=O)C(C#N)C(C(C)=O)C(=O)OCC` (configuration not stated), the growth inhibition is 31.4% (inactive).

For the compound `CN1C(=S)c2ccccc2S1(=O)=O`, the growth inhibition was 24.2% (inactive).

Take `Cc1ccc(N2CCOC2=O)cc1N1CCOC1=O`: the growth inhibition was -10.7% (inactive).

Consider `CCCCCCC(=O)C(CCCC)(C(=O)OCC)C(=O)OCC`, for which the growth inhibition was 7.35% (inactive).

On to `CCOC(=O)CCc1ccc(O)c(O)c1`, for which the growth inhibition was 15.6% (inactive).

As to `Nc1cc(S(=O)(=O)c2ccc(O)c(N)c2)ccc1O`, the growth inhibition was 9.05% (inactive).

Consider `Fc1ccc(P(c2ccc(F)cc2)c2ccc(F)cc2)cc1`, for which the growth inhibition was 19.1% (inactive).

`C=CCCCCCCCCC(=O)Cl`: the growth inhibition was 11.1% (inactive).

In the case of `COc1cc(/C=N/NC(=O)c2cccs2)cc(OC)c1OC`, the growth inhibition was -13.3% (inactive).

For the compound `CC(=O)C1=CCC2C3CC(C)=C4CC(O)CCC4(C)C3CCC12C` (configuration not stated), the growth inhibition was -2.95% (inactive).

With `O=c1oc(-c2ccc(Cl)cc2)nc2cc(Cl)ccc12`, the growth inhibition is -20.8% (inactive).

Take `CC1CC(C)(C)N=C(Cc2ccccc2)O1` (configuration not stated): the growth inhibition was 2.05% (inactive).
